Test [1] is described as follows: NCI Yeast Anticancer Drug Screen. Data for the rad50 strain (AID 155).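 Also: 0% = growth of vehicle-only cultures of the same strain.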 Conditions: S. cerevisiae rad50 strain growth inhibition, hits give high values. In a few lines:
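Yeast carrying a defined DNA repair defect were exposed to test compounds, and growth was compared with vehicle-treated controls to give percent inhibition.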

Test [2] is described as follows: NCI Yeast Anticancer Drug Screen. Data for the mec2-1 strain (AID 157). Conditions: S. cerevisiae mec2-1 strain, hits give high values. In a few lines: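 Using mec2-1 yeast: add compound, measure growth, express inhibition versus vehicle-treated cultures.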
The nature of test [3]: NCI Yeast Anticancer Drug Screen. Data for the sgs1 mgt1 strain (AID 161).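 Also: 0% = growth of cultures given vehicle only.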 The settings on record: S. cerevisiae sgs1 mgt1 strain, hits give high values. In a few lines:
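This yeast growth screen uses a strain with defined DNA-repair lesions; compound-treated growth is compared with vehicle-treated growth.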

Test [4] in a line: NCI Yeast Anticancer Drug Screen. Data for the cln2 rad14 strain (AID 165).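 Also: 0% = growth equal to vehicle treated cultures.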 The settings on record: S. cerevisiae cln2 rad14 strain, hits give high values. In a few lines:
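Yeast strain cln2 rad14, bearing defects in cell cycle control and DNA repair, serves as the test system; values reflect growth inhibition compared with vehicle.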

Test [5] can be described thus: NCI Yeast Anticancer Drug Screen. Data for the bub3 strain (AID 167). Conditions: S. cerevisiae bub3 mutant strain, hits give high values. The gist of the method:
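Compounds were applied to a genetically altered yeast strain carrying a cell-cycle control defect. Growth inhibition was scored against vehicle-treated controls.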

Test [6] in a line: NCI Yeast Anticancer Drug Screen. Data for the mlh1 rad18 strain (AID 175). Conditions: S. cerevisiae mlh1 rad18 strain growth inhibition, hits give high values. In a few lines: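 Steps: expose repair-defective yeast to compound; measure growth; express inhibition against vehicle-treated controls.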
Setting [7] is: at 5.0 µM (retest, dose inferred, filed as 0.5).
Where [8] appears, read: at 50.0 µM (retest, dose inferred, filed as 5.0).

The panel holds about 79,000 compounds, 15% with a hit somewhere; the sample as a whole holds those more often. Values without a mark were called inactive. Calls of active or inactive are those of the source. Rule as the data show it: active = growth inhibition above about 70%; inactive = the rest.

For `Clc1nn2nnnc2c2ccccc12`, the growth inhibition in test [1] (setting [7]) was -133%; in test [1] (setting [8]), 87% (active); in test [1] (at 50.0 µM), 80.2% (active); in test [2] (setting [7]), -35%; in test [2] (setting [8]), 82% (active); in test [2] (at 50.0 µM), 81.2% (active). For the same molecule, the growth inhibition in test [3] (setting [7]) was -46%; in test [3] (setting [8]), 65%; in test [3] (at 50.0 µM) it was 51.5%; in test [4] (setting [7]), -51%; in test [4] (setting [8]) it was 24%; in test [4] (at 50.0 µM) it was -31.6%. The growth inhibition in test [5] (setting [7]) was -51%; in test [5] (setting [8]) it was 77% (active); in test [5] (at 50.0 µM), 65%; in test [6] (setting [7]), -102%; in test [6] (setting [8]), 74% (active); in test [6] (at 50.0 µM), 73.8% (active).

`CN(C)N=Nc1ccc(NC(N)=O)cc1`: the growth inhibition in test [1] (setting [7]) was 33%; in test [1] (setting [8]) it was 78% (active); in test [1] (at 50.0 µM), 43.8%; in test [2] (setting [7]) it was 16%; in test [2] (setting [8]) it was 43%; in test [2] (at 50.0 µM), 65.3%. Moreover, the growth inhibition in test [3] (setting [7]) was 38%; in test [3] (setting [8]), 45%; in test [3] (at 50.0 µM), 12.6%; in test [4] (setting [7]), 38%; in test [4] (setting [8]), 51%; in test [4] (at 50.0 µM), 23.3%. For the same molecule, the growth inhibition was 42% in test [5] (setting [7]); 50% in test [5] (setting [8]); 67.7% in test [5] (at 50.0 µM); 25% in test [6] (setting [7]); 58% in test [6] (setting [8]); 81.2% (active) in test [6] (at 50.0 µM).

`O=P1(O)c2ccccc2CS(=O)(=O)Cc2ccccc21`: the growth inhibition in test [1] (setting [7]) was 34%; in test [1] (setting [8]), 31%; in test [1] (at 50.0 µM) it was 21.4%; in test [2] (setting [7]), 21%; in test [2] (setting [8]) it was 24%; in test [2] (at 50.0 µM) it was -11.1%. Also, the growth inhibition in test [3] (setting [7]) was 26%; in test [3] (setting [8]) it was 53%; in test [3] (at 50.0 µM), -24.2%; in test [4] (setting [7]), 16%; in test [4] (setting [8]), 29%; in test [4] (at 50.0 µM) it was -13.2%. Moreover, the growth inhibition in test [5] (setting [7]) was 16%; in test [5] (setting [8]) it was 46%; in test [5] (at 50.0 µM) it was -19.8%; in test [6] (setting [7]), 35%; in test [6] (setting [8]), 43%; in test [6] (at 50.0 µM) it was -42.8%.

As for `Cc1ccc(C(=O)C(CN(C)C)CN(C)C)cc1`, the growth inhibition in test [1] (setting [7]) is 16%; in test [1] (setting [8]), 41%; in test [1] (at 50.0 µM), 83.7% (active); in test [2] (setting [7]) it was 12%; in test [2] (setting [8]), 63%; in test [2] (at 50.0 µM) it was 92.3% (active). Moreover, the growth inhibition in test [3] (setting [7]) is 20%; in test [3] (setting [8]), 76% (active); in test [3] (at 50.0 µM), 88.5% (active); in test [4] (setting [7]) it was 17%; in test [4] (setting [8]), 39%; in test [4] (at 50.0 µM) it was 73.2% (active). The growth inhibition is 16% in test [5] (setting [7]); 65% in test [5] (setting [8]); 88.7% (active) in test [5] (at 50.0 µM); 14% in test [6] (setting [7]); 72% (active) in test [6] (setting [8]); 88% (active) in test [6] (at 50.0 µM).

Regarding `C=C(CN(C)C)C(=O)c1ccccc1[N+](=O)[O-]`, the growth inhibition in test [1] (setting [7]) was 1%; in test [1] (setting [8]), 92% (active); in test [1] (at 50.0 µM), 8.5%; in test [2] (setting [7]) it was 10%; in test [2] (setting [8]), 96% (active); in test [2] (at 50.0 µM) it was 51.4%. In addition, the growth inhibition was 6% in test [3] (setting [7]); 91% (active) in test [3] (setting [8]); 74.2% (active) in test [3] (at 50.0 µM); 99% (active) in test [4] (setting [7]); 91% (active) in test [4] (setting [8]); -25.4% in test [4] (at 50.0 µM). For the same molecule, the growth inhibition is 1% in test [5] (setting [7]); 92% (active) in test [5] (setting [8]); 71.7% (active) in test [5] (at 50.0 µM); 8% in test [6] (setting [7]); 92% (active) in test [6] (setting [8]); 66.8% in test [6] (at 50.0 µM).

As to `CN(/N=C\c1ccc2ccccc2c1)C1=NCCCN1`, the growth inhibition was 97% (active) in test [1] (setting [7]); 68% in test [1] (setting [8]); 56.8% in test [1] (at 50.0 µM); 99% (active) in test [2] (setting [7]); 67% in test [2] (setting [8]); 33.6% in test [2] (at 50.0 µM). Besides, the growth inhibition in test [3] (setting [7]) is 98% (active); in test [3] (setting [8]) it was 56%; in test [3] (at 50.0 µM), 49.6%; in test [4] (setting [7]), 97% (active); in test [4] (setting [8]) it was 66%; in test [4] (at 50.0 µM) it was 7.7%. Moreover, the growth inhibition in test [5] (setting [7]) was 98% (active); in test [5] (setting [8]), 96% (active); in test [5] (at 50.0 µM) it was 99.2% (active); in test [6] (setting [7]) it was 97% (active); in test [6] (setting [8]) it was 79% (active); in test [6] (at 50.0 µM), 60.9%.

Regarding `Cc1cc(=O)n(-c2cc3cccccc-3n2)[nH]1`, the growth inhibition was -9% in test [1] (setting [7]); 96% (active) in test [1] (setting [8]); 96.8% (active) in test [1] (at 50.0 µM); 2% in test [2] (setting [7]); 97% (active) in test [2] (setting [8]); 71.6% (active) in test [2] (at 50.0 µM). Further, the growth inhibition in test [3] (setting [7]) is 2%; in test [3] (setting [8]), 98% (active); in test [3] (at 50.0 µM), 97.8% (active); in test [4] (setting [7]), -11%; in test [4] (setting [8]), 98% (active); in test [4] (at 50.0 µM), 70.3% (active). Moreover, the growth inhibition in test [5] (setting [7]) was -1%; in test [5] (setting [8]), 95% (active); in test [5] (at 50.0 µM) it was 86.2% (active); in test [6] (setting [7]), -1%; in test [6] (setting [8]), 98% (active); in test [6] (at 50.0 µM) it was 96.2% (active).

These data come from PubChem BioAssay (NCI).
